Gal4-VP16 FLuc: VP16 counterscreen qHTS for inhibitors of ROR gamma transcriptional activity | 310,000 compounds, 3.5% hits | Drosophila S2 Gal4-VP16 UAS-luciferase, luminescence, 20 h | AID 2546, 2010 | Potency, µM (highest dose often 53.6 µM), without a hit: at the highest dose activity, negative = inhibition, hits mostly inhibitors;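 note: Gal4-VP16 expression switched on by copper sulfate through the metallothionein promoter; nearly all actives have a fitted effect of over 50% in size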
ELG1 DNA repair: qHTS screen for small molecules that inhibit ELG1-dependent DNA repair in human embryonic kidney (HEK293T) cells expressing luciferase-tagged ELG1; HEK293T ELG1-luciferase reporter, luminescence, 16 h; DNA damage induced by 5-fluorouridine; Potency, µM (series often up to 46.1 µM), for inactives: at the highest dose activity change, negative = inhibition, hits mostly inhibitors; 330,000 compounds, 2.3% hits; note: nearly all actives have a fitted effect of over 55% in size
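In this reporter screen, reduction of luminescence relative to DMSO vehicle indicated activity. Compounds and 5-fluorouridine were added together to 2,000 cells per well, incubated for 16 hr at 37 °C, then developed with ONE-Glo.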
DT40 TDP1 no CPT: qHTS for Inhibitors of human tyrosyl-DNA phosphodiesterase 1 (TDP1): qHTS in cells in absence of CPT | DT40 Tdp1-/- hTDP1 cells, no CPT, ATP luminescence, 48 h | Potency, µM (top dose mostly 46.2 µM), without a hit: top-dose activity change, negative = growth inhibition, usual class: inhibitors | 420,000 compounds, 15% hits | AID 686978, 2013; note: nearly all actives have a fitted effect of over 55% in size
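Camptothecin absent (DMSO only). Human TDP1-complemented DT40 knockout cells, 400 cells/well, 37 °C for minimum 48 hr; ATP measured via CellTiter-Glo, 30 min dark incubation, luminescence.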
TDP1 cell CPT: qHTS for Inhibitors of human tyrosyl-DNA phosphodiesterase 1 (TDP1): qHTS in cells in presence of CPT. chicken DT40 Tdp1-/-;hTDP1 cells + 20 nM CPT, ATP luminescence, 48 h. AID 686979, 2013. Potency, µM (top dose mostly 46.2 µM), without a hit: at the highest dose activity change, negative = growth inhibition, most hits filed as inhibitors. 420,000 compounds, 12% hits; note: nearly all actives have a fitted effect of over 55% in size
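Chicken DT40 Tdp1-/- cells complemented with human TDP1, 400 cells/well, exposed to compounds plus 20 nM camptothecin for at least 48 h at 37 C; viability read as ATP content by CellTiter-Glo luminescence.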
ALOX12 inh: Primary qHTS assay for inhibitors of human arachidonate 12S-lipoxygenase (ALOX12): Round 2 | Polyunsaturated fatty acid lipoxygenase ALOX12 (Homo sapiens), P18054 | purified 12hLO, xylenol orange hydroperoxide absorbance | Potency, µM (highest dose often 108 µM), inactives show top-dose activity change, negative = inhibition, most hits filed as inhibitors | 580,000 compounds, 1.1% hits | AID 1671190, 2021
Target sequence (P18054 whole entry, looked up): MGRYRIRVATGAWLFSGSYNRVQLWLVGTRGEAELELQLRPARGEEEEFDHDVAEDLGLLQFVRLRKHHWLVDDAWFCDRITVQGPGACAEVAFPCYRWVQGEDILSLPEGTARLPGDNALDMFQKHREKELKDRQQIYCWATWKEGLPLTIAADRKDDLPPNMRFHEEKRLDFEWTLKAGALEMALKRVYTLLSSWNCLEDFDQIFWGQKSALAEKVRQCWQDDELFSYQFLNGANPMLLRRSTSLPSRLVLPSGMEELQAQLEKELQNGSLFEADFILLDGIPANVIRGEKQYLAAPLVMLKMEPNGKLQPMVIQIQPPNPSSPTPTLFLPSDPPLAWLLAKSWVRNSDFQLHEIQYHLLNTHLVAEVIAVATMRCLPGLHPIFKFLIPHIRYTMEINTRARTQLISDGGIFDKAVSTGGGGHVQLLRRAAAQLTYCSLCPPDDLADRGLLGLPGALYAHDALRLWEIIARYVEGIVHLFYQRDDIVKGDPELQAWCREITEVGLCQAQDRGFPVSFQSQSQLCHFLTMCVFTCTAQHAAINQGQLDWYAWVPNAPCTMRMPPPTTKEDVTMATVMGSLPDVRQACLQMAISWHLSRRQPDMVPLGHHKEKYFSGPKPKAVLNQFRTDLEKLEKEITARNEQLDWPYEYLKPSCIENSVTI
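Purified human 12hLO at 150 nM in 25 mM Hepes, 0.01% Triton X-100, pH 7.0, preincubated 15 min at room temperature with compound. Reaction started with 40 uM arachidonic acid, 30 min at room temperature. Hydroperoxide measured by Fe-xylenol orange, 573/405 nm absorbance ratio.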
RORg inh: qHTS for inhibitors of ROR gamma transcriptional activity; Nuclear receptor ROR-gamma (Mus musculus), P51450; Drosophila S2 Gal4-RORgamma UAS-luciferase reporter, 20 h; Potency, µM (titrated, usually from 53.6 µM), without a hit: at the top dose activity change, negative = inhibition, usual class: inhibitors; 310,000 compounds, 5.4% hits; AID 2551, 2010; note: nearly all actives have a fitted effect of over 60% in size
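Luciferase reporter read in Schneider cells carrying Gal4-RORγ (mouse) and UAS-Photinus luciferase; cells given compound 1 h before 700 uM copper sulfate induction, then incubated 20 h at ambient temperature.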
* hit, by the source's call; i = inactive; u = inconclusive; x = no result shown; [ ] = dose if it differs, or a comment. Sampled rows, rich in hits. Any-hit rate of the full collection: about 15%. Calls come from the whole dose curve; as a rule, active = well fitted curve in the direction sought with a large enough effect; inconclusive = small, poorly fitted or top-dose-only effect, or another doubt; inactive = no such curve, though single readings can be large; an effect the other way counts as inactive or inconclusive. % is set by controls: 0 for no effect and ±100 for the full control effect; potency is the fitted concentration of half-maximal effect.

SMILES	Gal4-VP16 FLuc	ELG1 DNA repair	DT40 TDP1 no CPT	TDP1 cell CPT	ALOX12 inh	RORg inh
CCN1CCN(CC(=O)NCc2ccc3[nH]c(-c4ccc(F)cc4)c(C)c3c2)CC1	x	x	x	x	14%	x
CCCN1CCC(NCc2cn(C)nc2-c2ccc(Oc3ccccc3)cc2)CC1	u	8%	4.6µM*	5.2µM*	-10%	u
COc1ccc(C(=O)Nc2c(N3CCCC3)c3ccccc3oc2=O)cc1	x	x	x	x	10%	x
O=C(Nc1ccc(Cl)c(Cl)c1)N1CCC(c2ccccc2)C1 (stereo not drawn)	x	x	21µM*	u	-22%	x
COc1ccc(-c2nc(NCCCN3CCCCC3C)c3ccccc3n2)cc1 (stereo not drawn)	x	x	x	x	1%	x
COc1ccc(NC(=O)C2CCN(Cc3cnn(-c4ccccc4)c3-n3cccc3)CC2)cc1OC	-6%	x	u	u	-2%	3%
O=C(CCC1CCCN(S(=O)(=O)c2ccccc2)C1)NC1CCS(=O)(=O)C1 (stereo not drawn)	x	x	x	x	50%	x
COC(=O)c1ccc(NC(=O)CC2C(=O)N(c3cccc(F)c3)C(=O)N2CC(C)C)cc1 (stereo not drawn)	x	x	13µM*	21µM*	-30%	x
CCOC(=O)c1c(-c2ccccc2)oc2ccc(OCC(O)CNCCN(C)C)cc12 (stereo not drawn)	u	u	u	16µM*	-6%	u
Clc1ccc(Nc2ncnc3ccc(Br)cc23)cc1	-20%	u	15µM*	10µM*	u	43%
COc1ccc(S(=O)(=O)c2c(C)c(C)n(C(C)C)c2NC(=O)C2CCCO2)cc1 (stereo not drawn)	x	x	x	x	16%	x
COc1ccc(Nc2ncnc3onc(-c4ccc(Cl)cc4)c23)cc1Cl	x	x	16µM*	18µM*	-5%	x
CCCc1ccc(OCc2ccc(C(=O)NN)o2)c(OC)c1	-1%	u	23µM*	6%	2%	6%
COc1ccc(N2CCN(CC(=O)Nc3nnc(-c4ccccc4)s3)CC2)cc1	u	10%	-9%	-18%	-2%	10µM*
N#CC(C(=O)CCc1ccccc1)C(=O)Nc1ccccc1Cl (stereo not drawn)	x	x	x	x	-1%	x
CCOc1ccc(N2CC(O)(c3ccc(F)cc3)[N+]3=C2CCCC3)cc1 (stereo not drawn)	7%	7%	23µM*	-14%	i	15%
CCCCOC(=O)Cn1c(=N)n(CCN2CCOCC2)c2ccccc21	x	x	-17%	9%	0%	x
COc1ccc(NC(=O)c2cc(C3CCCCN3C(=O)c3cc(C(C)(C)C)nn3C)on2)c(C)c1 (stereo not drawn)	x	x	21µM*	u	-23%	x
O=C(CSc1nnc2ccc3ccccc3n12)Nc1ccccc1Cl	x	x	18µM*	u	-6%	x
COc1ccccc1NC(=O)Nc1ccc(-n2ccc(C(F)(F)F)n2)cc1	29%	u	26µM*	u	u	u
COc1ccccc1NC(=O)COc1nc(CC(C)C)c2c(c1C#N)CCCC2	x	x	x	x	3%	x
COC(=O)c1cc(-c2cccc(C)c2)nc2ccccc12	x	x	x	x	16%	x
CC(C)(CNC(=O)C1(c2ccccc2)CCC1)C(N)=O	x	x	x	x	-13%	x
CCc1nnc(NC(=O)c2ccc(OC)cc2)s1	-22%[10 µM]	u	8%	-16%	-5%	7.9µM*
O=c1c(-c2ccc3c(c2)OCCO3)coc2c(CN3CCOCC3)c(O)ccc12	3%	u	u	-22%	0%	13%
SMILES	Gal4-VP16 FLuc	ELG1 DNA repair	DT40 TDP1 no CPT	TDP1 cell CPT	ALOX12 inh	RORg inh
Cc1cc(NC(=O)CSc2nc3ccccc3[nH]2)n(-c2ccccc2)n1	-5%	u	u	u	42%	26%
Cc1cc(C(=O)N2CCOCC2)ccc1[N+](=O)[O-]	-3%	4%	5%	19%	-1%	3%
CCc1cccc(CC)c1NC(=O)Cn1nnc2sc3c(c2c1=O)CCCC3	x	x	8.2µM*	u	-13%	x
CC1CCCN(c2ccc(/C=C(\C#N)c3nn(-c4ccccc4)c(N)c3C#N)cc2[N+](=O)[O-])C1 (stereo not drawn)	-14%	-26%	21µM*	u	11%	16%
Cc1ccc(C(C)C)c(OC(=O)c2ccc(C#N)cc2)c1	x	x	x	x	10%	x
CCOc1ccccc1NC(=O)CN1CCC(NC(=O)c2ccccc2C)CC1	-5%	u	23µM*	23µM*	-16%	15%
C1CCc2c(c(N3CCOCC3)nc3sc4c(N5CCOCC5)nnnc4c23)C1	x	x	-3%	7%	20%	x
CCCNC(=O)N1C[C@@H]2C(=O)N(C(CC)c3cccs3)C(=O)[C@@H]2C1 (stereo partly drawn)	x	x	x	x	38%	x
COc1ccc(-c2cc(NC(C)=O)c3ncc(-c4ccc(OC)c(OC)c4)n3c2)cc1OC	x	x	15µM*	18µM*	u	x
Cc1noc(C)c1COc1ccc(C(=O)NNC(=O)c2ccccc2O)cc1	x	-8%	16µM*	u	10%	x
Cn1c(SCc2ccc(F)cc2)nnc1-c1cc2ccccc2o1	x	x	x	x	0%	x
COc1cc2c(cc1OC)C(C(=O)Nc1ccc3c(c1)OCCO3)C1c3ccccc3CCN1C2=O (stereo not drawn)	1%	-23%	23µM*	u	-23%	-1%
O=C(COC(=O)c1ccc([N+](=O)[O-])o1)Nc1ccc(N2CCOCC2)cc1	x	u	27%	-26%	352%	x
C/C(=N/Nc1nc(C)cc(C)n1)c1ccc(Br)cc1	7.9µM*	u	u	u	48%	7.9µM*
Cc1ccc(C(=O)N2CCC3(CC2)NC(=O)N(c2ccc(F)cc2)N3)s1	x	x	x	x	2µM*	x
COc1cc(/C=N/NC(=O)c2cc(-c3ccccc3)nc3ccccc23)cc(OC)c1O	0%	u	u	u	-11%	-13%
CCCCNC(=O)Nc1ccc(C2SCCS2)cc1	-6%	u	16µM*	u	0%	-11%
O=C(CNc1cccc2ccccc12)N/N=C/C=C/c1ccco1	u	4%	u	-26%	32µM*	13µM*
